Assay results: a collection of fitness landscapes (doi:10.1016/j.celrep.2020.107928)
Over roughly 81,000 sequences, “one-hybrid fitness for binding parS DNA” has its median near -0.17; the highest 2% begin near 0.51. What follows is part of a selection rich in the highest values, with near analogues and random picks from the rest.

B1: Caulobacter ParB omega fusion; a variant is named by its letters at X, in order, B8GW30 (parent)
chain: MESVVVGEPGMSEGRRGLGRGLSALLGEVDAAPAQAPGEQLGGSREAPIEILQRNPDQPRRTFREEDLEDLSNSIREKGVLQPILVRPSPDTAGEYQIVAGERAWRAAQRAGLKTVPIMVRELDDLAVLEIGIIENVQRADLNVLEEALSYKVLMEKFERTQENIAQTIGKSXSHVANXMRLLXLPDEVQSYLVSGELTAXHARAIAAAADPVALAKQIIEGGLSVRETEALARKAPNLSAGKSKGGRPPRVKDTDTQALESDLSSVLGLDVSIDHRGSTGTLTITYATLEQLDDLCNRLTRGI

Variants of: B1
Test: one-hybrid fitness for binding parS DNA (scaled: cognate 1, non-cognate 0); higher = stronger binding
Conditions: with parS DNA site
Method in brief: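 In E. coli USO, a HIS3 reporter with its site placed 19 bp from the promoter was used to select Caulobacter ParB variants randomised at four specificity codons. Growth lasted 48 hours at 37°C on histidine-free M9 containing 0.1 mM IPTG and 5 mM 3-AT. Fitness was taken as the log change in variant-to-wild-type read ratio from Illumina sequencing of pre- and post-selection plasmids, rescaled between the non-cognate and cognate sites.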

Variant | one-hybrid fitness for binding parS DNA
AGLI | ≤ 0.2
MFAT | ≤ 0.2
RMTS | 0.975
RMTD | 0.207
RMTN | 0.45
RATH | 0.255
RATD | ≤ 0.2
RATS | 1
RFVQ | ≤ 0.2
RFKT | 0.902
RFVP | ≤ 0.2
RFVT | 0.614
RFKP | ≤ 0.2
NFKT | ≤ 0.2
GMAG | ≤ 0.2
DNQC | ≤ 0.2
KSSE | ≤ 0.2
PNYS | ≤ 0.2
RTFC | 0.986
RTFD | ≤ 0.2
RTFN | 0.436
RTAN | 0.429
RTAC | 0.98
RTAF | 0.256
ITKL | ≤ 0.2
KWHC | ≤ 0.2

Variant | one-hybrid fitness for binding parS DNA
QGYA | ≤ 0.2
NFMG | ≤ 0.2
RKMM | 0.283
RKMG | 0.951
RHMG | 0.932
RIMR | ≤ 0.2
RHMY | 0.383
RIMG | 0.996
DFMG | ≤ 0.2
RFMG | 0.864
RHMK | ≤ 0.2
RIMM | 0.377
RKMQ | ≤ 0.2
AATS | ≤ 0.2
LNQW | ≤ 0.2
ILSS | ≤ 0.2
QYSS | ≤ 0.2
QVQQ | ≤ 0.2
YRRM | ≤ 0.2
RRMM | ≤ 0.2
RAMK | ≤ 0.2
REMG | ≤ 0.2
RDMG | ≤ 0.2
RAMY | 0.435
RPMG | ≤ 0.2
RAMG | 0.995

Variant | one-hybrid fitness for binding parS DNA
RRMR | ≤ 0.2
RSMG | 0.962
RSMR | ≤ 0.2
RCMG | 1.03
RRMG | 0.806
LNGD | ≤ 0.2
WSGR | ≤ 0.2
IRPG | ≤ 0.2
LHHS | ≤ 0.2
PPPY | ≤ 0.2
RLMY | 0.49
RLMR | ≤ 0.2
RTMG | 1
RTMK | ≤ 0.2
RTMR | ≤ 0.2
RMMH | ≤ 0.2
RMMG | 0.985
RMMQ | 0.215
RLMG | 1.02
MPYE | ≤ 0.2
MAAF | ≤ 0.2
SSTQ | ≤ 0.2
DFFS | ≤ 0.2
VTNA | ≤ 0.2
QCWG | ≤ 0.2
SHRE | ≤ 0.2

Variant | one-hybrid fitness for binding parS DNA
RRHI | ≤ 0.2
TAII | ≤ 0.2
LRVW | ≤ 0.2
AKPV | ≤ 0.2
QKYL | ≤ 0.2
RMPL | ≤ 0.2
RMIH | 0.223
RMPG | 0.775
RMIG | 0.947
RMPY | 0.322
RMIP | ≤ 0.2
VWYT | ≤ 0.2
HCQT | ≤ 0.2
TAHC | ≤ 0.2
RTVP | ≤ 0.2
RTVN | 0.387
RTVS | 1
RTKD | ≤ 0.2
RTKS | 0.815
RTKH | 0.439
PTHK | ≤ 0.2
YTPL | ≤ 0.2
RQDM | 0.324
RQRT | 0.849
RQHD | ≤ 0.2
RQRK | ≤ 0.2

Variant | one-hybrid fitness for binding parS DNA
RQHH | 0.292
RQSR | ≤ 0.2
RQRM | 0.349
RQST | 0.916
RQDY | 0.421
RQSM | 0.319
RQHT | 0.892
RQDT | 0.768
VPNM | ≤ 0.2
PYKG | ≤ 0.2
NCIC | ≤ 0.2
LPKF | ≤ 0.2
GQSM | ≤ 0.2
WYTC | ≤ 0.2
RQQT | 0.895
RQQR | ≤ 0.2
RQNQ | ≤ 0.2
RQYM | 0.318
RQNE | ≤ 0.2
RQGH | 0.249
RQQF | 0.28
RQNT | 0.889
RQYK | ≤ 0.2
RQGT | 0.847
RQYT | 0.847
RQGD | ≤ 0.2

Variant | one-hybrid fitness for binding parS DNA
NLLR | ≤ 0.2
RPHV | ≤ 0.2
WPRR | ≤ 0.2
VTAC | ≤ 0.2
DHDY | ≤ 0.2
MGLM | ≤ 0.2
DCQR | ≤ 0.2
HLAT | ≤ 0.2
RQCT | 0.846
RQWR | ≤ 0.2
RQLR | ≤ 0.2
RQCD | ≤ 0.2
RQLM | 0.301
RQCP | ≤ 0.2
RQLT | 0.86
RQWT | 0.702
RQWF | ≤ 0.2
FMNC | ≤ 0.2
QHYS | ≤ 0.2
AARS | ≤ 0.2
AYIV | ≤ 0.2
GHTQ | ≤ 0.2
WFQV | ≤ 0.2
RSAG | 0.992
RPAG | ≤ 0.2
